Changes are numbered by the printed parent chain. The full ranking holds about 5,800 sequences; the median of “enrichment r” is about 0.54, and the highest 2% start at about 16. What follows is part of a selection rich in the highest values, with near analogues and random picks from the rest.
B1: chr12:54350855:54350965:+|3pUTR|ENSG00000111481|msi1|FALSE|unique (ssRNA)
RNA: GGGAGUUCUACAGUCCGACGAUCUUGCCCUGACAUUUUUGUAAAUUCUGUGCCCUUUGCUGUAGCUACACUUCAGAUUAAAGUAGGAGAAAGAAUGUGCUGAGUGUUUUCCUCCCUUUGCCUCUACCUGGCCCUCAUCCCAACCAACAGAGGAUUGAGCAUCA
B2: chr9:86945015:86945116:-|3pUTR|ENSG00000180447|msi1|FALSE|unique (ssRNA)
RNA: GGGAGUUCUACAGUCCGACGAUCUUGGUUUUGGAUAAGUUUGAGCCCUUGACCUUAAUUUCAUUGCUACCACUCUGAUCUCUUAGCACAUUUCUUAGGAUUAAGGGUCCAAAAAUGCUGAUCUAAGGGGUUGCCAUGGUGUUGCAACAGAGGAUUGAGCAUCA
B3: chr5:172042892:172042993:-|3pUTR|ENSG00000072786|msi1|total|mutant (ssRNA)
RNA: GGGAGUUCUACAGUCCGACGAUCGAUUCUCCCGCUUCAACCUUGAGCCGCUGGGACGACAGAUACAUGCUACUGCACCCAGCCCGGUUAAGGUUCUGUAUACUCUGUCUUUCUAAAGCAAUUCCCUGGAAAUUUUCUCAACAUCAACAGAGGAUUGAGCAUCA
B4: chr9:69711526:69711627:-|3pUTR|ENSG00000188647|unk|FALSE|unique (ssRNA)
RNA: GGGAGUUCUACAGUCCGACGAUCGAACUGCUGUAGUCUUCUGCAAUCAGUCUCUGUAUUGGUAUAUCCAGUACUAUCGGGUUUAGGUUCUUUUUAUUUUUCCUUAAAUCUUACUUGUUUCUAGCGUCUUAAGAGUGGUAAUGGCAACAGAGGAUUGAGCAUCA
B5: chr22:49888080:49888186:+|3pUTR|ENSG00000100426|unk|FALSE|unique (ssRNA)
RNA: GGGAGUUCUACAGUCCGACGAUCUGGCUUAUUAACAGGGAAGAAGCUUGUUAUAUUCCAGUUGUAAGAAUAGCCUUAGUGUUUAGAUUUUUUUAUGAUAGGGAAGAUGCGGCCAUCACUGGGAUAUUUUCAAAUCCCAAGGACCAACAGAGGAUUGAGCAUCA
B6: chr19:35555165:35555334:-|CDS|ENSG00000105675|control|control|control (ssRNA)
RNA: GGGAGUUCUACAGUCCGACGAUCGGCCGUCACGGGGGAUGGUGUGAAUGACUCCCCAGCUCUGAAGAAGGCAGACAUCGGAGUAGCCAUGGGCAUCGCUGGCUCAGAUGCUGCCAAAAAUGCAGCUGACAUGAUCCUGCUGGACAACAGAGGAUUGAGCAUCA
B7: chr7:39987650:39987751:+|CDS|ENSG00000065883|unk|total|mutant (ssRNA)
RNA: GGGAGUUCUACAGUCCGACGAUCUCCCGGCAUUCAAGAUCUCGCCGCAGGCACAGAUUGUCCCGAUCCAGAAGUCGUCAUUCCCGUAUUUCUCCCCGCACACUAACUCUGAAGAGCCGCCUGGCAGCUGAAUUGAACAAGAAUCAACAGAGGAUUGAGCAUCA
B8: chr7:158734047:158734148:-|3pUTR|ENSG00000117868|msi1_unk|total|mutant (ssRNA)
RNA: GGGAGUUCUACAGUCCGACGAUCCUACCCGGAACACACCCUCUCACAGACGUACCAAUGUUAUUUUUAUAAUUUCAUGGAUUCCGUUAUACAUACCUUAACCGUUUUAUAAAAUUGUUGACAUUUCAGGCAAAUUUGGCCAAUCAACAGAGGAUUGAGCAUCA
B9: chr21:25881503:25881610:-|3pUTR|ENSG00000142192|msi1_unk|FALSE|overlapping (ssRNA)
RNA: GGGAGUUCUACAGUCCGACGAUCACAAACCCGUUUUAUGAUUUACUCAUUAUCGCCUUUUGACAGCUGUGCUGUAACACAAGUAGAUGCCUGAACUUGAAUUAAUCCACACAUCAGUAAUGUAUUCUAUCUCUCUUUACAUUUCAACAGAGGAUUGAGCAUCA
B10: chr12:68839811:68839877:+|CDS_3pUTR|ENSG00000135679|msi1_unk|FALSE|overlapping (ssRNA)
RNA: GGGAGUUCUACAGUCCGACGAUCAUAAGCCCUGCCCAGUAUGUAGACAACCAAUUCAAAUGAUUGUGCUAACUUAUUUCCCCUAGUUGACCUGUCUAUAAGAGAAUUAUAUAUUUCUAACUAUAUAACCCUAGGAAUUUAGACCAACAGAGGAUUGAGCAUCA
B11: chr2:165880514:165880799:-|CDS|ENSG00000123607|control|control|control (ssRNA)
RNA: GGGAGUUCUACAGUCCGACGAUCGAUGGCAUGGAAAUAUAGCAAUCGGACAAAUCCGGCAGUAGGUGAGUUUGGCAAUCACCUAGAUUUUUCACAGAAAAAUUAUGUUGUAUUUAUUAAUUUUCAUUUAAAUGCAUUUGAUUUCAACAGAGGAUUGAGCAUCA
B12: chrX:129805617:129805718:-|3pUTR|ENSG00000188706|msi1|total|mutant (ssRNA)
RNA: GGGAGUUCUACAGUCCGACGAUCUCUUUUCCCAUCCGAUAUAUGUAAGCCGUUGCCGCCGAGAUAAUAAUUGACAUUUCUCGCCGACUACCCAGAAACUUUUUUAAUACCUGUGCCAUUCUCAAUAAGAAUUUAUGAGAUGCCCAACAGAGGAUUGAGCAUCA
B13: chr11:69653362:69653473:+|3pUTR|ENSG00000110092|msi1_unk|total|mutant (ssRNA)
RNA: GGGAGUUCUACAGUCCGACGAUCACUGCCAUGUACCCGUUUCCGUUUUCUCUCCGAACAUUGUAUUACAGAUGCCUUUUUUGCCGUUUUUUUUUUUUUUAUGUGAUCAAUUUUGACUUAAUGUGAUUACUGCUCUAUUCCAAACAACAGAGGAUUGAGCAUCA
B14: chr11:69653362:69653473:+|3pUTR|ENSG00000110092|msi1_unk|FALSE|overlapping (ssRNA)
RNA: B13 RNA with C36U, C37A, C42U, C43A, C53U, C54A, C83U, C84A
B15: chr7:158734047:158734148:-|3pUTR|ENSG00000117868|msi1_unk|FALSE|overlapping (ssRNA)
RNA: B8 RNA with C83U, C84A, C101U, C102A
B16: chr1:6224442:6224573:-|3pUTR|ENSG00000116237|msi1_unk|total|mutant (ssRNA)
RNA: GGGAGUUCUACAGUCCGACGAUCCUAUACAAUUUUAAAAAUACUUCCUCACCGGAUGCUUUGGCCCUUCAUCUAUUUAAUCACCGCUACAUACCUAUUUUUUAUAAGCCGCAGUACACAUUCAAAGGGGUAUUCCCCGCUCAACAACAGAGGAUUGAGCAUCA
B17: chrX:129805617:129805718:-|3pUTR|ENSG00000188706|msi1|FALSE|unique (ssRNA)
RNA: B12 RNA with C35U, C36A, C49U, C50A, C55U, C56A, C58U, C59A, C83U, C84A
B18: chr1:6224442:6224573:-|3pUTR|ENSG00000116237|msi1_unk|FALSE|overlapping (ssRNA)
RNA: B16 RNA with C51U, C52A, C83U, C84A, C108U, C109A, C136U, C137A
B19: chr19:9526975:9527076:-|3pUTR|ENSG00000130818|unk|total|mutant (ssRNA)
RNA: GGGAGUUCUACAGUCCGACGAUCCCUCUCAGACCUUCCAUCAUUACUAUAUUUCACUUUUAUGCCUAUAAACACACACAAAUCCGCAUAUGUAAUCUAAUACAUUGCCGCUAUUUUUCAGAAGUUAUCAGAUCAAUUAAGUAUCAACAGAGGAUUGAGCAUCA
B20: chr2:205797254:205797461:+|3pUTR|ENSG00000118257|msi1|total|mutant (ssRNA)
RNA: GGGAGUUCUACAGUCCGACGAUCUCACCCUCCCAUGAUGCGCAGUGUUCAGAAAGCUGGUAAGUCCCCGGGAUUUCCAGAAGCCGCCUGCAGAAGAAGGUAAGUUUGAAAGCCACUCCAGGGGUCCUGAUGCUGUCAUGCUCACAACAGAGGAUUGAGCAUCA
B21: chr1:233671823:233671924:+|3pUTR|ENSG00000135750|msi1|total|mutant (ssRNA)
RNA: GGGAGUUCUACAGUCCGACGAUCUGCUGCUGUGGUCCGAAGCAGAUUUUAUACUUUUAACUGGAAACUUUGGGGUUUGCAUUCCGAUCAUUCCGCUGAUGGCUAAACCGCAAAAUUUAUAUUCCGAAGCAAAAAAAAAAAGCACAACAGAGGAUUGAGCAUCA
B22: chr3:133826890:133826991:-|3pUTR|ENSG00000154917|unk|total|mutant (ssRNA)
RNA: GGGAGUUCUACAGUCCGACGAUCUUUGAACGUGUUUCAGAUGUCAUGUGUUCCGUUUUUAUAUGUGUGUACAUAAUUAUAUACCGAGACCGACUUGUGUAUACACCUUCCACAAACACAUCCUCACGGAGAUACAUGUGCUCACAACAGAGGAUUGAGCAUCA

The binders below were run against MSI1 full-length (mouse, UniProt Q61474 1-362) (assay: nsRBNS (natural sequence RNA bind-n-seq); RBNS binding buffer (assumed for nsRBNS): 25 mM Tris pH 7.5, 150 mM KCl, 3 mM MgCl2, 0.01% Triton X-100, 500 ug/ml BSA, 20 U/ml SUPERase-In, 4 C; UNK is unkempt and MSI1 is Musashi-1; names of the RNAs are library labels; protein concentration not given here; high values mean tight binding).
Chain of MSI1 full-length (Q61474 whole entry): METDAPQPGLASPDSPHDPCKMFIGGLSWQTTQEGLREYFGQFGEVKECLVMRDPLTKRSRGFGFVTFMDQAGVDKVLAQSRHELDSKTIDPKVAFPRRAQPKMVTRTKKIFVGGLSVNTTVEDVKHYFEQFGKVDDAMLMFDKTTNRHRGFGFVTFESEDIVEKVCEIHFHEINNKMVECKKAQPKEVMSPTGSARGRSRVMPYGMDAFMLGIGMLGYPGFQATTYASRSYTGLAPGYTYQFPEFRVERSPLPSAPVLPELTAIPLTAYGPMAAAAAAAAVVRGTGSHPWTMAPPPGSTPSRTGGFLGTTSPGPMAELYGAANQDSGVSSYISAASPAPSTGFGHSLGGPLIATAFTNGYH

Binder | binding signal [enrichment R]
B1 | 0.649
B2 | 0.273
B3 | 0.391
B4 | 3.44
B5 | 11.3
B6 | 0.465
B7 | 0.458
B8 | 0.582
B9 | 0.949
B10 | 3.21
B11 | 0.379
B12 | 0.608
B13 | 1.65
B14 | 32.9
B15 | 20.8
B16 | 18.3
B17 | 71.9
B18 | 7.66
B19 | 9.57
B20 | 0.483
B21 | 0.297
B22 | 0.348
